Bioassay records deposited in PubChem by National Center for Advancing Translational Sciences (NCATS).
D3 antag = antagonists of human D3 dopamine receptor; P35462; D3R cells, DiscoveRx beta-arrestin luminescence, antagonist mode; hits give low values; max response, negative = inhibition, %; 2.5% of 360,000 active; in the data active means max response below about -50%; inconclusive means no clear call, values can overlap the other calls
Target sequence (P35462 whole entry, looked up): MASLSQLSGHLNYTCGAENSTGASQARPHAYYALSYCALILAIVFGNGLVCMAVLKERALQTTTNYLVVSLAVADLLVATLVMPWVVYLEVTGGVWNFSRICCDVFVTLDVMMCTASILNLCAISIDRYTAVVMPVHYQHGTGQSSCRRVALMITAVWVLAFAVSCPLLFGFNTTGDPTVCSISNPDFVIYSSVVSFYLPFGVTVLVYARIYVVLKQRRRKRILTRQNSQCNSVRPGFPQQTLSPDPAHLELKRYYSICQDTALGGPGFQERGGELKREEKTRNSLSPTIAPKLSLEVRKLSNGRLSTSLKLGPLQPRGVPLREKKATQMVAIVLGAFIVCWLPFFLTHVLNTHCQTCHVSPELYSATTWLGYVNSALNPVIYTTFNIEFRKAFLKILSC
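Cells plated overnight at 1500 cells/well, then exposed to library compounds with dopamine controls for 90 minutes at 37 degrees C. DiscoveRx reagent added for 30–60 minutes at room temperature; luminescence read, quantitative HTS format.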
DRD3 agonist = activates the human D3 dopamine receptor. P35462. D3R DiscoveRx beta-arrestin cells, luminescence, 90 min. max activation, %. 0.58% of 410,000 active. AID 652048; in the data active means max activation above about 30%
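Agonist mode: compounds and dopamine controls were applied to plated cells for 90 min at 37 degrees C after an overnight attachment at 1500 cells/well. Luminescent read-out followed 30 - 60 minutes at room temperature with DiscoveRx detection reagent.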
D1 potentiator = potentiators of human D1 dopamine receptor; potentiation, % at 10 µM; 0.036% of 360,000 active; P21728; HEK293 TREx D1 cells, calcium flux, dopamine EC20 potentiation; in the data active means potentiation above about 30%
D1 antag = antagonists of human D1 dopamine receptor; activity change, negative = inhibition, % at 10 µM; AID 504652; 3.2% of 360,000 active; P21728; HEK293 TREx D1 cells, calcium flux, dopamine EC80; hits give low values; in the data active means activity change below about -30%
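Calcium flux readout: force-coupled, inducible Hek293 Trex D1 line, cells induced overnight at 30 C with tetracycline, dye-loaded 30–90 min at RT. Antagonism scored against EC80 dopamine challenge given 180 s after compound.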
D1 agonist = agonists of human D1 dopamine receptor. P21728. HEK293 T-REx D1 cells, calcium flux, agonist mode. activation, % at 2 µM. 1% of 360,000 active; in the data active means activation above about 30%
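Inducible HEK293 T-REx D1 cells, force-coupled to calcium signalling, were plated at 4000 cells/well with tetracycline and held overnight at 30 C. After no-wash calcium dye loading, compound-evoked calcium rise over 180 s flagged agonists.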
A number is an active result; n = inactive; u = inconclusive; x = no result shown; ! = not active in a repeat. A selection: hits, their analogues and other compounds. The true share with any hit is near 6.1%.

SMILES	D3 antag	DRD3 agonist	D1 potentiator	D1 antag	D1 agonist
CC(C)Oc1cccc(C(=O)C2CCCN(Cc3cccn3-c3ccccn3)C2)c1 (stereo unspecified)	n	n	n	n	n
CC(C)Cn1c(/C=N/Nc2nc3ccccc3[nH]2)nc2ccccc21	-71	n	n	n	n
COCCn1c(C)cc(C(=O)COC(=O)c2ccc(Br)o2)c1C	-82	n	n	n	n
Cc1ccc(N(C)C(=O)C2CCN(S(=O)(=O)c3cn(C)cn3)CC2)cc1	x	n	n	n	n
COc1ccc(COCC(O)CN2CC(C)OC(C)C2)cc1OC (stereo unspecified)	-154.0	n	n	n	n
CC1(C)CC(=O)C2=C(C1)OC1=C(C(=O)CC(C)(C)C1)C2c1ccc(O)c([N+](=O)[O-])c1	n	n	n	n	n
Cc1cc2c(cc1S(=O)(=O)N(CCO)Cc1ccccc1)OCC(=O)N2	x	n	n	n	n
CCOc1ccccc1N(C)C(=O)Cn1cnc2onc(-c3ccc(F)cc3)c2c1=O	x	n	n	-30.6	n
CCN(CC)c1ccc(NS(=O)(=O)c2cc(-c3onc(C)c3C)ccc2OC)c(C)c1	x	n	n	n	n
CC(C)Oc1ccc(CNC(=O)CN2C(=O)c3cccnc3Oc3ccc(Cl)cc32)cc1	x	n	n	n	n
O=C(Nc1ccc(N2CCC(c3ccccc3)C2)c(C(=O)O)c1)c1ccc(Cl)cc1 (stereo unspecified)	x	n	n	n	n
Cc1ccc(OCC(=O)Nc2ccc(-c3nc4ccc(C)cc4o3)cc2)cc1	x	n	n	n	n
Cc1ccc(Cl)cc1NC(=O)c1oc2ccc(S(=O)(=O)N(C)C3CCCCC3)cc2c1C	x	n	n	n	n
CCC(C)c1ccc(OCCCCN2CCOCC2)cc1 (stereo unspecified)	-65	n	n	n	n
CC(=O)C1=C(C)NC(=O)NC1c1ccccc1OCC(=O)NCCc1ccccc1 (stereo unspecified)	-64	n	n	n	n
CC(C)(CO)Cc1cc(C(C)(C)C)c(O)c(C(C)(C)C)c1	n	n	n	n	71
CCOc1cc(C(=O)OCC(=O)c2c(N)n(C)c(=O)n(C)c2=O)cc(OCC)c1OCC	n	33.2	n	n	n
COC(=O)c1ccc(NC(=O)CCN2CCCCC2)cc1	-52!	n	n	n	n
CC(C)(C)NC(=O)C(c1ccncc1)N(CC1CCCO1)C(=O)Cn1nnc(-c2ccc(F)cc2)n1 (stereo unspecified)	n	n	n	n	n
Cc1ccsc1/C=N/NC(=O)c1c[nH]c2ccccc12	-51	n	n	n	n
CCCCn1cc([N+](=O)[O-])nc1C	n	n	n	n	n
O=C(COC(=O)c1cc(S(=O)(=O)N2CCc3ccccc3C2)ccc1Cl)NCc1ccco1	-55	n	n	n	n
Oc1ccccc1CNc1nc2ccccc2n1CCN1CCCCC1	-74	n	n	n	n
O=C(c1ccccc1)c1cc(Cl)ccc1N1C(=O)C=CC1=O	-92	n	n	n	n
Oc1c(CN2CCN(c3ccccn3)CC2)cc(Cl)c2cccnc12	-128	n	n	n	n
SMILES	D3 antag	DRD3 agonist	D1 potentiator	D1 antag	D1 agonist
Cc1noc2nc(C(=O)O)nc(N3CCCCC3)c12	x	n	n	n	n
CCCCn1cc2c(c1-c1ccc(Cl)cc1)c(=O)n(C)c(=O)n2C	x	n	n	n	n
COc1cccc(-n2sc3c(c2=S)-c2cc(OC)ccc2NC3(C)C)c1	-69	n	n	n	n
O=C(O)c1cccc(NC(=S)NC(=O)c2ccc(-c3ccccc3)cc2)c1	n	n	n	n	n
CCOC(=O)C(=CNc1cc(C)nn1-c1ccccc1)C(=O)OCC	n	97.6	n	n	n
CCCn1c(Nc2nc3ccccc3n2C)nc2ccccc21	-102	n	n	n	n
CCN(C(=O)C1CCC(CNS(=O)(=O)c2cccc3nsnc23)CC1)c1ccc(C)c(C)c1 (stereo unspecified)	x	n	n	n	n
COc1ccc(-c2cc(C(=O)Nc3nc4c(C)cccc4s3)c3ccccc3n2)cc1OC	n	33	n	n	n
Cc1cc(C)cc(-n2c(C)cc(C(=O)CSc3nnnn3C)c2C)c1	u	n	n	n	41
CC1CCN(Cc2cc(=O)oc3cc4c(cc23)CCCC4)CC1	-98	n	n	n	n
Oc1ccc(N=Nc2nc(-c3ccccc3)c(-c3ccccc3)[nH]2)cc1	-53	n	n	n	n
Cc1cnc(NS(=O)(=O)c2ccc(Cl)cc2)c(Br)c1	n	n	n	-38	n
CC(=O)NNC(=O)CCC(=O)Nc1ccccc1	-80	n	n	n	n
CCOc1ccc(N(CC(=O)NCCOc2ccc(C)cc2)S(=O)(=O)c2ccccc2)cc1	n	n	n	-38	54
CCC(C)N=Cc1c(NCc2ccco2)nc2c(C)cccn2c1=O (stereo unspecified)	n	n	n	n	n
CCOc1ccc(N2C(=O)C3C(c4ccccc4)=NN(c4ccccc4)C3C2=O)cc1 (stereo unspecified)	n	n	n	n	n
CC(C)CNS(=O)(=O)c1ccc(CCC(=O)N2CCN(c3ccc(F)cc3)CC2)cc1	n	n	n	-32	n
COc1ccc(C)cc1Nc1n[n+](-c2ccccc2)c(-c2c(Cl)cccc2Cl)s1	-87	n	n	n	32
CCCc1nn2c(=O)cc(COC(=O)c3cccc(NC(=O)c4cccs4)c3)nc2s1	x	n	n	n	n
COc1cccc(C2C3(C#N)C(N)=NC(OC)(OC)C23C#N)c1 (stereo unspecified)	n	n	n	n	n
CCOc1ccccc1NC(=O)n1ncc2cc(Cl)ccc21	x	n	n	n	n
O=c1c2cccnc2n(Cc2ccccc2F)c(=O)n1Cc1ccc(F)cc1	x	n	n	n	n
O=C1C2C3C=CC(C3)C2C(=O)N1c1n[nH]c(-c2cccnc2)n1 (stereo unspecified)	n	n	n	n	n
Cc1cc[n+](-c2[nH]c(=O)sc2/C=N/NC([S-])=Nc2ccccc2)cc1	n	n	n	n	n
O=C(Nc1c(-c2ccccc2)[nH][nH]c1=O)c1ccccc1	n	n	x	x	x
Cc1ccc(NC(=O)Nc2cc(S(C)(=O)=O)ccc2Cl)cc1	n	n	n	-38.2	n
CCc1ccc(-c2nc(CS(=O)CC(=O)NCCc3ccc(C)cc3)c(C)o2)cc1 (stereo unspecified)	x	n	n	n	n
CCc1cc2c(s1)c1cnn(Cc3ccccc3F)c(=O)c1n2C	x	x	n	n	n
CCOc1ccc(NC(=O)CC2C(=O)N(c3ccc(C)cc3)C(=O)N2C2CCCCC2)cc1 (stereo unspecified)	x	n	n	n	n
